In PubChem BioAssay (EPA / NIEHS):
The source made the active and inactive calls. Rule for the calls: active = hit-call score of the fitted dose curve at least 0.9, where 1 is the maximum; inactive = score below 0.9.

Tests used:
[1] = ATG_CRE_CIS: Attagene CIS-FACTORIAL HepG2 Assay for human cAMP Responsive Element (CRE) binding protein 3 (AID 2282926); details: HepG2 CRE cis-reporter, Attagene multiplexed mRNA; actives raise or lower the signal
In short: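 Cells carrying cis-regulated reporter constructs respond through their own endogenous factors. After 24 h treatment, RNA is reverse-transcribed, amplified, labelled and sized by capillary electrophoresis; up- and down-regulation are both scored against vehicle.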

[2] = target: CCAAT/enhancer-binding protein beta (Homo sapiens) (UniProt P17676); test: ATG_C_EBP_CIS: Attagene CIS-FACTORIAL HepG2 Assay for human CCAAT/Enhancer Binding Protein (C/EBP) beta (AID 2282927); details: HepG2 Attagene cis-factorial transcription factor reporter; actives raise or lower the signal
Sequence of CCAAT/enhancer-binding protein beta (Homo sapiens) (P17676 whole entry, looked up, the tested form may be a part): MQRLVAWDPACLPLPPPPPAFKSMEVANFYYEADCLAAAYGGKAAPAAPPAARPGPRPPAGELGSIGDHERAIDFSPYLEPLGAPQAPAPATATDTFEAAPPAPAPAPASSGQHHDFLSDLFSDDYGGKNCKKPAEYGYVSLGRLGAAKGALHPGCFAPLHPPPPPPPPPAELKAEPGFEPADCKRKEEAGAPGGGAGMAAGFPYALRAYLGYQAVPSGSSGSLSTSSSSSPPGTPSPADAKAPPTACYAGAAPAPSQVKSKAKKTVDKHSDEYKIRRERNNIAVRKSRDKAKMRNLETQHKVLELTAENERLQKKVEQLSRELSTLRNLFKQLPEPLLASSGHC
In short: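 Endogenous C/EBPb-driven reporter transcripts measured in transfected human HepG2 cells at 24 h via RT-PCR and capillary electrophoresis of labelled fragments. Activity fitted in both directions relative to DMSO baseline.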

[3] = ATG_CMV_CIS: Attagene CIS-FACTORIAL HepG2 Assay for human CMV (Internal Marker) (AID 2282928); details: HepG2 CMV promoter reporter, transcription factor profiling; actives raise or lower the signal;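 note: endpoint acts as a background internal control marker rather than a target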
In short: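 24 h chemical treatment, HepG2 with transient multi-reporter transfection; RNA → oligo(dT) RT → PCR → 6-FAM extension → HpaI digest → CE fluorescence. Bidirectional fit, DMSO negative control.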

[4] = ATG_DR4_LXR_CIS: Attagene CIS-FACTORIAL HepG2 Assay for human Liver X Receptor (LXR), DR4 submotif (AID 2282929); details: HepG2 Attagene DR4 cis-reporter, mRNA transcription; actives raise or lower the signal
In short: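 DR4 cis-reporter in HepG2, 24 h exposure. Detection: RT-PCR, 6-FAM labelling, CE fragment analysis. Endpoint fitted bidirectionally, DMSO = baseline.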

[5] = target: Aryl hydrocarbon receptor (Homo sapiens) (UniProt P35869); test: ATG_Ahr_CIS: Attagene CIS-FACTORIAL HepG2 Assay for human Aryl Hydrocarbon Receptor (Ahr) (AID 2282930); details: HepG2 AhR cis-factorial reporter transcription; actives raise or lower the signal
Sequence of Aryl hydrocarbon receptor (Homo sapiens) (P35869 whole entry, looked up): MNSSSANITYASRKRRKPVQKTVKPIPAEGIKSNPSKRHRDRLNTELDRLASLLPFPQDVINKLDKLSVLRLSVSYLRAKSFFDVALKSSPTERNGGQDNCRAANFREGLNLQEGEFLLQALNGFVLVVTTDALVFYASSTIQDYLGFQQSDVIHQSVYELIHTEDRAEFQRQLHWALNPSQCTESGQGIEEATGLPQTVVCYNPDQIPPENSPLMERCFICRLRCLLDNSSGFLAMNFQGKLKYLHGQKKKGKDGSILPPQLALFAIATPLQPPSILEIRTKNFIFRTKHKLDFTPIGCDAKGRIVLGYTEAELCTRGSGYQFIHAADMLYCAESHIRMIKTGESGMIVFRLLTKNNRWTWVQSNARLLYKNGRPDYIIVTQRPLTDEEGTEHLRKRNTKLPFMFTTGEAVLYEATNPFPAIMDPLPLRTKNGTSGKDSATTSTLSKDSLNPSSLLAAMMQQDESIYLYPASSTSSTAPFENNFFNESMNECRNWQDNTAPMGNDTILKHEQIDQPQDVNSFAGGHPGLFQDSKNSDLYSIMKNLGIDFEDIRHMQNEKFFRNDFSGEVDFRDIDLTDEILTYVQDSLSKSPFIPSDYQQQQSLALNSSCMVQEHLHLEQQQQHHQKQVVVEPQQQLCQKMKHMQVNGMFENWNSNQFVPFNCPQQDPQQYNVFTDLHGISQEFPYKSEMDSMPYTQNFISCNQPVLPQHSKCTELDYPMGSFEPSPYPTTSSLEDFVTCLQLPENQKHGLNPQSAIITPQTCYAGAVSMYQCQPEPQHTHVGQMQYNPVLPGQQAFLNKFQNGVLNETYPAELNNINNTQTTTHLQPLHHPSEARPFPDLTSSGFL
In short: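 Reporter mRNA levels, quantified by RT-PCR and fluorescent capillary electrophoresis, reflect endogenous AhR transcriptional activity in HepG2 cells carrying transfected cis-promoter reporter constructs. Readout at 24 h post-dose; gain or loss fitted against DMSO baseline.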

[6] = ATG_AP_2_CIS: Attagene CIS-FACTORIAL HepG2 Assay for human Activator Protein 2 (AP-2) (AID 2282932); details: HepG2 AP-2 cis-reporter, Attagene transcription factor profiling; actives raise or lower the signal
In short: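 Transiently transfected HepG2 cells are exposed to chemical for 24 h. Reporter transcripts are then measured as fluorescence following RT-PCR and capillary separation, and gain- or loss-of-signal is fitted relative to DMSO.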

[7] = ATG_BRE_CIS: Attagene CIS-FACTORIAL HepG2 Assay for human Bone Morphogenetic Protein (BMP) Response Element (BRE) (AID 2282933); details: HepG2 BMP response element reporter, Attagene transcription factor profiling; actives raise or lower the signal
In short: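 Transient MRTU transfection of human HepG2 liver cells; 24 h compound treatment; total RNA isolated, reverse-transcribed, PCR-amplified, 6-FAM labelled, HpaI-cut, capillary electrophoresis. DMSO = negative control/baseline, bidirectional fit.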

[8] = target: Retinoic acid receptor alpha (Homo sapiens) (UniProt P10276); test: ATG_DR5_RAR_CIS: Attagene CIS-FACTORIAL HepG2 Assay for human Retinoic Acid Receptor Alpha (RARE), DR5 submotif (AID 2282934); details: HepG2 Attagene cis-factorial RARE DR5 reporter, mRNA; actives raise or lower the signal
Sequence of Retinoic acid receptor alpha (Homo sapiens) (P10276 whole entry, looked up): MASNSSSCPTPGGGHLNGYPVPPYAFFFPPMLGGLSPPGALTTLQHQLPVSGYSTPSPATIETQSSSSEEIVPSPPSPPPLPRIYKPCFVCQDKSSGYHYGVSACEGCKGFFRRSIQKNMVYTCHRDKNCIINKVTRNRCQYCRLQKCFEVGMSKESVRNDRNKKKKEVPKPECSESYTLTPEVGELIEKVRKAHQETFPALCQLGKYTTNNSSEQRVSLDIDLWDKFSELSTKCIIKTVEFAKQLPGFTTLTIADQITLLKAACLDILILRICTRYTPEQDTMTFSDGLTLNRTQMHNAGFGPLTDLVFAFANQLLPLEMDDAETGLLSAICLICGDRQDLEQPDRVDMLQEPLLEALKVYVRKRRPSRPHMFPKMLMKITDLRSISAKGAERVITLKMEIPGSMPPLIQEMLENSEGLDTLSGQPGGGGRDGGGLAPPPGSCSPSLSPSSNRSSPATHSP
In short: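 Reporter transcripts from a DR5-regulated unit, measured via RT-PCR plus capillary electrophoresis, reflect endogenous RAR activity in transiently transfected human HepG2 liver cells. Exposure lasted 24 h; gain or loss of signal scored against DMSO.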

[9] = target: Transcription factor E2F1 (Homo sapiens) (UniProt Q01094); test: ATG_E2F_CIS: Attagene CIS-FACTORIAL HepG2 Assay for human E2F Transcription Factor 1 (AID 2282935); details: HepG2 Attagene cis-reporter, E2F reporter RNA transcripts; actives raise or lower the signal
Sequence of Transcription factor E2F1 (Homo sapiens) (Q01094 whole entry, looked up): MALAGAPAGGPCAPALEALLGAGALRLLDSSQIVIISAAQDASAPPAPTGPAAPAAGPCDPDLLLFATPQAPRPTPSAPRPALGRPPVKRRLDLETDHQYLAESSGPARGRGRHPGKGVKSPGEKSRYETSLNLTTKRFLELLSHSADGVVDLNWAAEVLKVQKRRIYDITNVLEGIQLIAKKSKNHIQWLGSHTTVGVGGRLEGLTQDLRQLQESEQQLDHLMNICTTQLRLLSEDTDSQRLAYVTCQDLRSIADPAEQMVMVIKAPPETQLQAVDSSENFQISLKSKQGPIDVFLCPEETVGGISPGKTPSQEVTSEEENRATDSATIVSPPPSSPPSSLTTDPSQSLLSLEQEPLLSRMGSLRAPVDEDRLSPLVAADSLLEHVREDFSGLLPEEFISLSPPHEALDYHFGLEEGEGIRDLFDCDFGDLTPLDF
In short: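 Fluorescent RT-PCR products, digested with HpaI for 2 h at 37 C, are separated by capillary electrophoresis. Source RNA comes from transfected HepG2 cultures treated for 24 h.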

[10] = ATG_E_Box_CIS: Attagene CIS-FACTORIAL HepG2 Assay for human Enhancer Box (E-box) (AID 2282936); details: HepG2 E-box cis-reporter transcription, actives raise or lower the signal
In short: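 Fluorescent reporter fragments separated by capillary electrophoresis gave the signal; mRNA came from HepG2 cells transfected with cis-element reporters and treated 24 h. Curves fitted bidirectionally relative to DMSO controls.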

[11] = ATG_M_61_CIS: Attagene CIS-FACTORIAL HepG2 Assay for M61 Transcription Factor (Internal Marker) (AID 2282937); details: HepG2 Attagene CIS-FACTORIAL M61 internal marker reporter; actives raise or lower the signal
In short: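 Background-control endpoint: HepG2 cells with cis-regulated reporter constructs, 24 h exposure, reporter mRNA detected via fluorescent primer extension and capillary electrophoresis; values from bidirectional fitting with DMSO baseline.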

[12] = ATG_EGR_CIS: Attagene CIS-FACTORIAL HepG2 Assay for human Early Growth Response 1 (EGR1) (AID 2282938); details: HepG2 Attagene CIS-FACTORIAL EGR reporter mRNA; actives raise or lower the signal
In short: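 Endpoint derived by bidirectional fitting versus DMSO vehicle. Method: cis-promoter reporter units transfected into HepG2, 24 h dosing, RNA isolation, RT-PCR with 6-FAM primer extension and HpaI digestion, then capillary electrophoresis fluorescence detection.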

[13] = ATG_AP_1_CIS: Attagene CIS-FACTORIAL HepG2 Assay for human Activator Protein 1 (AP-1) (AID 2282931); details: HepG2 Attagene cis-factorial AP-1 reporter mRNA; actives raise or lower the signal
In short: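 Cis-regulated reporter units transiently expressed in HepG2 report endogenous transcription-factor activity. Signal: reporter mRNA at 24 h, via RT-PCR and fluorescent capillary electrophoresis. Endpoint derived by bidirectional fitting, DMSO as negative control.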

Measured: AC50

O=S(=O)(F)C(F)(F)C(F)(F)C(F)(F)C(F)(F)F
inactive: [1] | [2] | [3] | [4] | [5] | [6] | [7] | [8] | [9] | [10] | [11] | [12]

Brc1ccc(Br)cc1
inactive: [1] | [2] | [3] | [4] | [5] | [13] | [6] | [7] | [9] | [10] | [12]

CC(=O)C(F)(F)C(F)(F)F
inactive: [1] | [2] | [3] | [4] | [5] | [6] | [7] | [8] | [9] | [10] | [11] | [12]

C=CCOC(F)(C(F)(F)F)C(F)(F)F
inactive: [1] | [2] | [3] | [4] | [5] | [13] | [6] | [8] | [9] | [10] | [12]

CCOP(=S)(OCC)Oc1ccc(Cl)cc1Cl
active: [3] 63 µM
inactive: [1] | [2] | [4] | [5] | [13] | [6] | [8] | [9] | [10] | [12]

COc1ccc(N)cc1
inactive: [1] | [2] | [3] | [4] | [5] | [13] | [6] | [9] | [10] | [11] | [12]

O=C1C=CC(=O)c2ccccc21
inactive: [1] | [2] | [3] | [4] | [6] | [7] | [8] | [9] | [10]
active: [5] 0.652 µM

C=CCOC(N)=O
inactive: [1] | [2] | [3] | [4] | [5] | [6] | [7] | [8] | [9] | [10] | [11] | [12]

O=S1(=O)OC(c2cc(Br)c(O)c(Br)c2)(c2cc(Br)c(O)c(Br)c2)c2ccccc21
active: [5] 26 µM
inactive: [1] | [2] | [3] | [4] | [13] | [6] | [8] | [9] | [10] | [11] | [12]

O=S(=O)(c1ccc(Cl)cc1)c1cc(Cl)c(Cl)cc1Cl
active: [1] 37.8 µM | [3] 42.5 µM | [4] 40.9 µM
inactive: [2] | [5] | [13] | [6] | [9] | [10] | [11] | [12]

C#C[C@]1(O)CC[C@H]2[C@@H]3CCC4=CC(=O)CC[C@]4(C)[C@H]3CC[C@@]21C
inactive: [1] | [2] | [3] | [4] | [5] | [13] | [6] | [9] | [10] | [11] | [12]
